TR SRC2 fluor cs – Texas Red fluorescence interference in TRb-SRC2 counter-screen; TRb/SRC2 Texas Red total fluorescence interference; Potency, µM (series often up to 106 µM); 280,000 compounds, 0.29% hits; AID 1479; active = well fitted curve in either direction with a large enough effect; inconclusive = small, poorly fitted or top-dose-only effect
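Human TRβ ligand-binding domain (0.6 uM) and Texas Red SRC2 peptide (20 nM) in Tris buffer with 1 uM T3 and 5% DMSO were incubated with pinned compound for 5 hr at ambient temperature. Total fluorescence was computed as S + 2P (555/632 nm).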
Tau fibril ThT – blocks human tau fibril formation measured by thioflavin T | Potency, µM (series often up to 57.4 µM), usual class: inhibitors | P10636 | 270,000 compounds, 2.1% hits | AID 1460 | recombinant tau K18 P301L, heparin-induced fibrillization, ThT fluorescence; also: nearly all actives have a fitted effect of over 55% in size
Target sequence (P10636 561-689 P618L limits assumed): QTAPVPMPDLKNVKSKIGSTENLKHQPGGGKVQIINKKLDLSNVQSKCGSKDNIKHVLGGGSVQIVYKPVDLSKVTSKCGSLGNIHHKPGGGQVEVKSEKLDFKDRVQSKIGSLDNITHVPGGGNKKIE
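ThT emission at 510 nm, taken 1 hr after adding 30 uM dye, quantifies aggregates formed when 20 uM heparin acts on human tau K18 P301L for 6 hr at 37 C.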
TRb-SRC2 inh – inhibitors of human thyroid hormone receptor beta-SRC2 interaction | P10828 | TRbeta-SRC2 peptide binding, fluorescence polarization; receptor liganded with 1 µM T3 | Potency, µM (doses to about 106 µM), hits mostly inhibitors | 280,000 compounds, 0.065% hits | AID 1469; also: nearly all actives have a fitted effect of over 50% in size
Target sequence (P10828 whole entry, looked up): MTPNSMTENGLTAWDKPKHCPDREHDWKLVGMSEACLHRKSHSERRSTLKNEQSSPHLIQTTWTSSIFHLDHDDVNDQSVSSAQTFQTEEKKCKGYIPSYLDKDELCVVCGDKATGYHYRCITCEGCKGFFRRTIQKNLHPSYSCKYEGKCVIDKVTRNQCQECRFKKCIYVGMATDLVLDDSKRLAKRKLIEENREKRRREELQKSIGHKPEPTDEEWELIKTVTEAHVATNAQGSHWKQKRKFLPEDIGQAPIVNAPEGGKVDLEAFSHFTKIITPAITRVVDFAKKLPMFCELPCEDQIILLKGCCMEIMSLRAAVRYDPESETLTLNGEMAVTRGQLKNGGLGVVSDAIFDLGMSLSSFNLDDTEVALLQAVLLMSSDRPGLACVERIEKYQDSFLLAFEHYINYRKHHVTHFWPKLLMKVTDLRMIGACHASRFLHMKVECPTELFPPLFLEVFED
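Quantitative HTS by FP: 0.6 uM TRb LBD, 20 nM labeled SRC2 20-mer, 1 uM T3, 5% DMSO; 5 hr ambient incubation; % activity per concentration and potencies from concentration series.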
Tau fluor counter – counter-screen for tau fibril formation inhibitors; 280,000 compounds, 0.93% hits; AID 1463; tau K18 P301L (four-repeat tau fragment) Alexa594 fluorescence, heparin fibrillization; Potency, µM (doses to about 57.7 µM); also: nearly all actives have a fitted effect of over 55% in size
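Human K18 P301L tau (15 uM unlabeled plus 0.24 uM Alexa 594-labeled, final) in 100 mM sodium acetate pH 7 was mixed with compound and 20 uM heparin and incubated 6 hr at 37 C.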
Tau FP inhib – blocks human tau fibril formation measured by polarization. P10636. K18 P301L tau heparin fibrillization, Alexa594 FP, 6 h. Potency, µM (titrated, usually from 57.7 µM), hits mostly inhibitors. 280,000 compounds, 0.39% hits. AID 1468; also: nearly all actives have a fitted effect of over 55% in size
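Quantitative HTS format: compounds meet 15 uM recombinant K18 P301L tau and Alexa 594-tau tracer in 100 mM sodium acetate pH 7; 20 uM heparin triggers fibrillization at 37 C over 6 hr; FP gives the signal.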
A number is an active result; i = inactive; ? = inconclusive; nt = not tested or not shown; [ ] = another dose, or the depositor's remark. The list is not random: actives were taken first. Their share in the collection is about 3.1%. Unless noted, calls follow the shape of the dose curve; as a rule, active = well fitted curve in the direction sought with a large enough effect; inconclusive = small, poorly fitted or top-dose-only effect, or another doubt; inactive = no such curve, though single readings can be large; an effect the other way counts as inactive or inconclusive.

SMILES	TR SRC2 fluor cs	Tau fibril ThT	TRb-SRC2 inh	Tau fluor counter	Tau FP inhib
CC(C)(C)OC(=O)N1CCCC1C(=O)NC1COC2CC(n3ccc(=O)[nH]c3=O)OC12 (stereo unspecified)	i	nt	i	nt	nt
COc1cc(CNc2ccc(N3CCN(C(C)=O)CC3)cc2)ccc1OCc1ccccc1	i	4µM	i	?	i
O=C(CSc1nc2c([nH]c3ccccc32)c(=O)n1-c1ccc(Cl)cc1)NCc1ccccc1	i	i	i	i	i
CCOc1ccc(-n2nc3ccc(NC(=O)c4cccc(F)c4)cc3n2)cc1	i	?	i	i	?
Cn1c(CN2CCOCC2)nc2cc(NC(=O)c3ccccc3[N+](=O)[O-])ccc21	100µM[quencher]	i	i	i	i
Cc1ccc(NC(=O)CSCn2nnc3c(=O)[nH]c(Cc4ccc(F)cc4)nc32)c(C)c1	0.32µM[quencher]	i	i	i	i
COc1ccccc1Nc1nc(-c2ccccc2)c(CC(=O)O)s1	i	i	i	i	i
O=Cc1ccc(N2CCCC2)c([N+](=O)[O-])c1	i	?	i	i	i
O=C1C(NS(=O)(=O)c2cccs2)=C(N2CCN(Cc3ccccc3)CC2)C(=O)c2ccccc21	i	16µM	i	?	i
COc1ccc(Nc2oc(/C=C/c3ccc(OC)c(OC)c3)nc2C#N)cc1	i	?	i	i	i
Cc1cccc(C)c1NS(=O)(=O)c1ccc2c(c1)[C@H]1C=CC[C@H]1[C@@H](c1ccc(Cl)cc1)N2	i	?	i	?	i
O=C(c1cnn(-c2ccc(F)cc2)c1-n1cccc1)N1CCN(c2ccccc2)CC1	i	i	i	i	i
COc1ccc(NC2=CC(c3ccc(OC)c(OC)c3)N(c3ccc(OC)cc3)C2=O)cc1 (stereo unspecified)	i	i	i	i	i
O=C(O)CC/C(=N\Nc1ccc(S(=O)(=O)N2CCCC2)cc1[N+](=O)[O-])c1cccs1	i	32µM	i	i	i
O=C(Nc1ccc(Cl)c(Cl)c1)Nc1ccc(N2CCCC2)c(S(=O)(=O)Nc2ccccc2Cl)c1	i	?	i	4µM[quencher]	i
C=CCc1c(C)nc2nc(SCC(=O)Nc3ccc(OCC)cc3)nn2c1C	i	i	i	i	i
COc1ccc(C(=O)N2CCCCC2CCN2CCCCC2)cc1 (stereo unspecified)	i	i	i	i	i
NC1=NC(=O)/C(=C\c2ccco2)S1	i	18µM	i	?	?
O=c1[nH]c(=O)c2nc(Br)n(C3OC(CO)C(O)C3O)c2[nH]1 (stereo unspecified)	i	i	i	i	i
Nn1cnc2c([nH]c3ccccc32)c1=O	1122µM[quencher]	i	i	i	i
COc1ccc2c(c1)-c1nc(NC(=O)c3cccs3)sc1CC2	i	?	i	?	i
O=C(O)c1cccc(NC2=C(N3CCOCC3)C(=O)c3ccccc3C2=O)c1	i	32µM	i	?	?
C#CCCOC(=O)Nc1ccccc1	i	i	i	i	i
COC(=O)C1=C(C)N(Cc2ccccc2)C(=O)/C1=C\c1ccco1	i	16µM	i	?	i
Cn1nc(-c2ccccc2F)c2cc(C(=O)NCCc3ccc(Cl)cc3)sc21	i	i	i	?	i
SMILES	TR SRC2 fluor cs	Tau fibril ThT	TRb-SRC2 inh	Tau fluor counter	Tau FP inhib
Nc1ccc(-n2nnnc2CN2CCOCC2)cc1	i	i	i	i	i
O=C(COc1ccc(OCc2ccccc2)cc1)NN=C1CCCC1	i	?	i	i	i
COc1ccc(C2C(=O)N(C3CCCCC3)CC(=O)N2C2CCCC2)cc1 (stereo unspecified)	i	i	i	i	i
O=C(N/N=C/c1ccc(N2CCOCC2)s1)c1ccccc1Br	i	?	i	i	i
CCCCN(CCCC)CCCNC(=O)c1cc(-c2ccc(Cl)s2)nc2ccccc12	0.794µM[quencher]	i	i	?	i
COC(=O)NC(c1cccs1)C(C(C)=O)C(=O)OC (stereo unspecified)	i[11.2 µM]	i[11.5 µM]	i[11.2 µM]	i[11.6 µM]	i[11.6 µM]
CN1C/C(=C\c2ccc(N3CCOCC3)cc2)C(=O)/C(=C/c2ccc(N3CCOCC3)cc2)C1	i	0.63µM	i	i	i
CCN1CCN(Cc2nc3cc(NC(=O)c4cccc([N+](=O)[O-])c4)ccc3n2CC)CC1	2.8µM[quencher]	i	i	i	i
COc1ccc(NC(=O)CSc2nc(-c3ccc(OC)cc3)[nH]c2-c2ccc(OC)cc2)cc1	i	i	i	8.9µM[quencher]	i
O=C(COc1ncnc2c1cnn2-c1ccccc1)Nc1ccc(S(=O)(=O)N2CCCCC2)cc1	i	i	i	?	18µM
CCCNS(=O)(=O)c1ccc2nc(NC(=O)c3ccc(F)cc3)sc2c1	i	28.2µM	i	i	?
CCC[n+]1c(C)sc2c(OC)ccc(OC)c21	i	35µM	i	i	32µM
CC1=C(C(=O)Nc2cccc(Cl)c2C)C2(CCCCCC2)OC1=O	i	i	i	i	i
Cc1ccc(S(=O)(=O)CCC(=O)N2CCN(c3ccc(Cl)cc3)CC2)cc1	i	?	i	i	i
Cc1cc2cc(CNS(=O)(=O)c3ccc4ccccc4c3)ccc2n1C	45µM[fluorescent]	?	45µM	i	i
Cc1cc(C)cc(NC(=O)Cn2c(=O)n(-c3cc(C)cc(C)c3)c(=O)c3oc4ccccc4c32)c1	i	i	i	i	i
COc1cc(NC(=O)Cn2c(=O)n(CC(=O)NCCc3ccc(OC)c(OC)c3)c(=O)c3sccc32)cc(OC)c1	i	?	i	i	i
COc1cc(/C=C2/SC(=Nc3ccc(O)cc3)NC2=O)cc(OC)c1O	i	?	i	i	i
COc1ccc2[nH]c(C)cc(=O)c2c1	i	i	i	i	i
O=c1c2c(-c3ccc(Cl)cc3)csc2ncn1/N=C/c1cccc([N+](=O)[O-])c1O	i	16µM	i	i	i
O=C(CCSc1ccccc1)N1CCCC1	i	i	i	i	i
NC(=O)c1c(NC(NC(=O)c2ccco2)C(=O)c2ccc(Cl)cc2)sc2c1CCCC2 (stereo unspecified)	i	25µM	i	?	i
Brc1ccc(-c2csc(Nc3nc(-c4ccc(Br)cc4)cs3)n2)cc1	i	?	i	8.9µM[quencher]	i
CC(C)c1ccc(CNc2nc(-c3ccco3)nn2C(=O)c2ccc([N+](=O)[O-])cc2)cc1	i	?	i	16µM[quencher]	i
O=C(c1cc(-c2ccco2)nn1-c1cccc(Cl)c1)N1CCCCC1	i	28.2µM	i	i	?
COc1ccc(-c2ccc(C(c3c(C)[nH][nH]c3=O)c3c(C)[nH][nH]c3=O)o2)c([N+](=O)[O-])c1	i	7.9µM	?	i	?
CC1=C(C(=O)O)N2C(=O)C(NC(=O)C(N)c3ccccc3)C2SC1 (stereo unspecified)	i	i	i	i	i

Bioassay records (PubChem BioAssay)
